A word on the Inhibition: it is the drop in the measured response relative to a control, in per cent. High values mean strong suppression, low ones little suppression.

The values below come from ChEMBL document CHEMBL1157539, “Thousands of chemical starting points for antimalarial lead identification” (Nature, 2010).

What all share (type): functional
Experiment [1] relates to Plasmodium falciparum. In words: GSK_TCMDC: Inhibition of Plasmodium falciparum 3D7 in whole red blood cells, using parasite LDH activity as an index of growth. Test compounds present at 2uM.
For experiment [2], the system named is Plasmodium falciparum. In words: GSK_TCMDC: Inhibition of Plasmodium falciparum Dd2 in whole red blood cells, using parasite LDH activity as an index of growth. Test compounds present at 2uM.
The next experiment deals with HepG2. In words: GSK_TCMDC: Percent inhibition of human HepG2 cell line. Test compounds present at 10uM.

Structures are written as SMILES.

As to `COc1ccc2ncc(F)c(CCN3CC[C@@H](CNCc4nc5c(cc4C)SCC(=O)N5)C3)c2n1.Cl`, the Inhibition was determined as 91% in the experiment on Plasmodium falciparum [1], 42% in the experiment with Plasmodium falciparum [2] and 14% in the experiment on HepG2.

As to `COc1ccc(C2C(C(=O)Nc3ccc(C)c(F)c3)c3cc(OC)c(OC)cc3C(=O)N2C)cc1` (stereo unspecified), the Inhibition in the experiment on Plasmodium falciparum [1] is on record as 81%; in the experiment on Plasmodium falciparum [2], 26%; in the experiment with HepG2, 6%.

As for `COc1ccc(C2CCN(CCCNC(=O)c3ccc(NC(=O)c4ccc(Cl)cc4)cc3)CC2)c(OC)c1`, the Inhibition is on record as 99% in the experiment on Plasmodium falciparum [1], 58% in the experiment on Plasmodium falciparum [2] and 26% with HepG2.

Turning to `CCOC(=O)c1cnc2c(OC)cc(OC)c(Cl)c2c1Nc1cccc(C)c1C`, the Inhibition in the experiment with Plasmodium falciparum [1] is 100%; in the experiment with Plasmodium falciparum [2], 99%; in the experiment with HepG2, 5%.

For the molecule `COC(=O)c1ccc(CCC(C)NCC(O)c2cccc(C(F)(F)F)c2)cc1.Cl` (stereo unspecified), the Inhibition came to 99% in the experiment on Plasmodium falciparum [1], 99% with Plasmodium falciparum [2] and 16% with HepG2.

For `Cc1cc(-c2ccc3c(c2)CC[C@@H](N[C@@H](C)c2ccccc2)C3)cnc1N.Cl`, the Inhibition with Plasmodium falciparum [1] is given as 98%; in the experiment on Plasmodium falciparum [2], 7%; in the experiment on HepG2, 3%.

Consider `CC(C)N(Cc1ccc(-c2ccc(C(F)(F)F)cc2)cc1)C(=O)Cn1c(CCc2cccc(F)c2F)cc(=O)c2ccc(CCCN3CCCCC3)cc21.O=C(O)C(O)C(O)C(=O)O`, for which the Inhibition amounted to 100% with Plasmodium falciparum [1], 82% in the experiment on Plasmodium falciparum [2] and 99% in the experiment on HepG2.

For `Cl.O=C(NC1CCC(N2CCN(c3cccc4[nH]ccc34)CC2)CC1)c1cc2cccnc2[nH]1` (stereo unspecified), the figures for the Inhibition in the experiment on Plasmodium falciparum [1], in the experiment on Plasmodium falciparum [2] and in the experiment with HepG2 were 99%, 85% and 9%, respectively.

Turning to `NCc1cccc(-c2ccc(CNC3CCN(Cc4ccccc4)CC3)cc2)c1.O=C(O)C(F)(F)F`, the Inhibition is recorded as 95% in the experiment on Plasmodium falciparum [1], 3% in the experiment with Plasmodium falciparum [2] and 2% in the experiment with HepG2.

Take `CCOC(=O)C(NC(=O)Cc1ccccc1)C(C)C` (stereo unspecified): the Inhibition was found to be 96% in the experiment with Plasmodium falciparum [1], 98% in the experiment on Plasmodium falciparum [2] and 39% in the experiment with HepG2.

As to `Cl.ON=C1CCc2cc(-c3nc(-c4ccc(OCCN5CCCCC5)cc4)[nH]c3-c3ccncc3)ccc21`, the Inhibition with Plasmodium falciparum [1] amounted to 99%; in the experiment with Plasmodium falciparum [2], 54%; in the experiment with HepG2, 73%.

`CCCc1ccc(Nc2nc(C)cc(N(CC)CCCN3CCCCC3)n2)cc1.O=C(O)C(F)(F)F`: the Inhibition in the experiment with Plasmodium falciparum [1] stood at 100%; with Plasmodium falciparum [2], 95%; with HepG2, 48%.

As to `COc1ccc(CN2CCC(N3CC(c4ccccc4)(c4ccccc4)OCC3=O)C2)c(O)c1.O=C(O)C(F)(F)F` (stereo unspecified), the results for the Inhibition in the experiment with Plasmodium falciparum [1], in the experiment with Plasmodium falciparum [2] and in the experiment on HepG2 were 96%, 27% and 10%, respectively.

As to `N=C(N)NN=CC(=O)Nc1cc([N+](=O)[O-])cc([N+](=O)[O-])c1.O=S(=O)(O)O`, the results for the Inhibition in the experiment with Plasmodium falciparum [1], in the experiment on Plasmodium falciparum [2] and in the experiment with HepG2 were 100%, 0% and 0%, respectively.

Turning to `Cl.Oc1ccc2ccccc2c1CNC1CCCCCC1`, the Inhibition was 83% in the experiment with Plasmodium falciparum [1], 33% with Plasmodium falciparum [2] and 9% in the experiment on HepG2.

Consider `COc1ccc(NC(=O)[C@H](Cc2ccccc2)Nc2cc(C)nc(NCC3CCCCC3)n2)cc1.O=C(O)C(F)(F)F`, for which the Inhibition was determined as 100% in the experiment on Plasmodium falciparum [1], 83% in the experiment with Plasmodium falciparum [2] and 9% with HepG2.

As for `CCCCn1c(=N)c(C(=O)NCc2cccnc2)cc2c(=O)n3cccc(C)c3nc21`, the Inhibition is 100% in the experiment with Plasmodium falciparum [1], 47% in the experiment with Plasmodium falciparum [2] and 7% in the experiment with HepG2.

`COc1cc(CNC[C@@H](O)[C@H](Cc2ccccc2)NC(=O)c2cc(C3CCCC3)cc(N3CCCS3(=O)=O)c2)cc(OC)c1.Cl`: the Inhibition with Plasmodium falciparum [1] amounted to 95%; in the experiment with Plasmodium falciparum [2] it was 94%; with HepG2 it was 31%.

Regarding `O=C(/C=C/c1ccc(Cl)c(Cl)c1)NCCCCCN1CCC(c2c[nH]c3ccccc23)CC1`, the results for the Inhibition in the experiment on Plasmodium falciparum [1], in the experiment on Plasmodium falciparum [2] and in the experiment on HepG2 were 99%, 7% and 33%, respectively.

For the molecule `Fc1cccc(COc2ccc(Nc3ncnc4sc(C#C[C@H]5CC[C@H](CN6CCOCC6)N5)cc34)cc2Cl)c1`, the Inhibition in the experiment with Plasmodium falciparum [1] is listed as 92%; in the experiment on Plasmodium falciparum [2] it was 23%; in the experiment on HepG2, 16%.

Take `N#Cc1cccc(NC(=O)Nc2cccc(-c3cccc(-c4nc5cc(F)ccc5[nH]4)c3)c2)c1`: the Inhibition in the experiment with Plasmodium falciparum [1] came out at 100%; in the experiment with Plasmodium falciparum [2] it was 66%; in the experiment with HepG2, 60%.

With `COc1ccc(Nc2nccc(-c3cccc(NC(=O)c4cc5cc(F)ccc5[nH]4)c3)n2)cc1`, the Inhibition was found to be 92% in the experiment with Plasmodium falciparum [1], 37% in the experiment on Plasmodium falciparum [2] and 3% in the experiment with HepG2.

Take `CC(=O)Oc1cc(OCc2ccccc2)c(OC(C)=O)c(OCc2ccccc2)c1`: the Inhibition is on record as 94% in the experiment with Plasmodium falciparum [1], 78% in the experiment with Plasmodium falciparum [2] and 11% in the experiment with HepG2.

`CCN(CC)/C(=N\C(=N)NCCCCCCNC(=N)/N=C(\Nc1ccc(Cl)cc1)N(CC)CC)Nc1ccc(Cl)cc1`: the Inhibition in the experiment with Plasmodium falciparum [1] is 97%; with Plasmodium falciparum [2], 96%; in the experiment with HepG2, 1%.

Consider `Cc1cc(N[C@@H](Cc2ccccc2)C(=O)NCCOc2ccccc2)nc(NCCOc2ccccc2)n1.O=C(O)C(F)(F)F`, for which the Inhibition in the experiment on Plasmodium falciparum [1] worked out at 98%; in the experiment on Plasmodium falciparum [2] it was 24%; with HepG2, 0%.

Turning to `Cc1ccc(Nc2nc(N/N=C/c3ccccc3[N+](=O)[O-])nc(Nc3ccc([N+](=O)[O-])cc3)n2)cc1C`, the values for the Inhibition with Plasmodium falciparum [1], in the experiment with Plasmodium falciparum [2] and with HepG2 were 100%, 81% and 4%, respectively.

Consider `COc1ccc(Nc2nccc(-c3ccc4ccnc(NCCCCN)c4c3)n2)cc1`, for which the Inhibition was 95% in the experiment with Plasmodium falciparum [1], 47% with Plasmodium falciparum [2] and 15% in the experiment with HepG2.
